The structures appear in SMILES notation. Results filed as inconclusive are left out. Activity calls are given as the source filed them. Unless noted, calls come from the whole dose curve; as a rule, active = well fitted curve in the direction sought with a large enough effect; inconclusive = small, poorly fitted or top-dose-only effect, or another doubt; inactive = no such curve, though single readings can be large; an effect the other way counts as inactive or inconclusive. Where a SMILES comes first, the peptide text is derived from it. [ ]: non-standard residue; d: D form. The star is where a group is joined. Dolaproine = CO[C@@H]([C@@H]1CCCN1)[C@@H](C)C(=O)O; Dil = CC[C@H](C)[C@H](NC)[C@@H](CC(=O)O)OC; Doe = c1ccc(C[C@H](N*)c2nccs2)cc1; Aib = CC(C)(N)C(=O)O

This note sets out measurements from PubChem BioAssay (NCATS).

Assay [1] is described as follows: Primary qHTS for inhibitors of nuclear receptor binding SET domain protein 2 (NSD2) in an isogenic RCH-ACV NSD2 p.E1099K mutant (9B) (AID 1645876). Note: nearly all actives have a fitted effect of over 70% in size. Note: potency is the fitted concentration of half-maximal effect.
The nature of assay [2]: Primary qHTS for inhibitors of nuclear receptor binding SET domain protein 2 (NSD2) in an RCH-ACV wild type WT cells (2C) (AID 1645877). Note: nearly all actives have a fitted effect of over 70% in size. Note: potency is the fitted concentration of half-maximal effect. Background: qHTS replaces the single test concentration by a dilution series.
Assay [3] deals with Catechol O-methyltransferase (Homo sapiens) (UniProt P21964). The assay can be described thus: Confirmatory Screen for Target Class Profiling of Small Molecule Inhibitors of Methyltransferases (AID 1745852; calls by dose curve; note: potency is the fitted concentration of half-maximal effect; for activity change, negative = inhibition: % is set by controls: 0 for no effect and ±100 for the full control effect). The following applies: MTase-Glo luminescence, SAH detection, recombinant enzyme; measured here: COMT max response; stronger effect = lower value.
Chain of Catechol O-methyltransferase (Homo sapiens) (P21964 whole entry, looked up): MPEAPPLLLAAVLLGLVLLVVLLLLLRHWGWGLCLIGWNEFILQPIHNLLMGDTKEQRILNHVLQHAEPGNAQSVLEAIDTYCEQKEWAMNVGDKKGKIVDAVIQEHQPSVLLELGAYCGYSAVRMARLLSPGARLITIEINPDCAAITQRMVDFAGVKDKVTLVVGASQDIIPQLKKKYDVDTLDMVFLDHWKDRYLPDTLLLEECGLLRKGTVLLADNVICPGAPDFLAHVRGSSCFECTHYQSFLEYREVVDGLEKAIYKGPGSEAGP
In assay [4] the target is Guanidinoacetate N-methyltransferase (Homo sapiens) (UniProt Q14353). The assay is described as above. The following applies: activity change, negative = inhibition: at 57.3 µM (top of the series) unless noted.
In assay [5] the target is Nicotinamide N-methyltransferase (Homo sapiens) (UniProt P40261). The description is as above. As to conditions: MTase-Glo luminescence, SAH detection, recombinant enzyme; measured here: NNMT max response; stronger effect = lower value.
Chain of Nicotinamide N-methyltransferase (Homo sapiens) (P40261 whole entry, looked up): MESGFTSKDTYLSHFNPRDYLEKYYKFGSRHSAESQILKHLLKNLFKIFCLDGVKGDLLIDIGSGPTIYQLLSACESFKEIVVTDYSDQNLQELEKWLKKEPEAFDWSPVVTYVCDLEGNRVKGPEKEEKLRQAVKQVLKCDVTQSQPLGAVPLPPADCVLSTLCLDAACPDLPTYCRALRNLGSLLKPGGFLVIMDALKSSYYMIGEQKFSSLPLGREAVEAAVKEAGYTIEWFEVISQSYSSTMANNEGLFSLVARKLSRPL
For assay [6], the target named is Phenylethanolamine N-methyltransferase (Homo sapiens) (UniProt P11086). The assay is described as above. As to conditions: MTase-Glo luminescence, SAH detection, recombinant enzyme; measured here: PNMT max response; stronger effect = lower value.
Chain of Phenylethanolamine N-methyltransferase (Homo sapiens) (P11086 whole entry, looked up): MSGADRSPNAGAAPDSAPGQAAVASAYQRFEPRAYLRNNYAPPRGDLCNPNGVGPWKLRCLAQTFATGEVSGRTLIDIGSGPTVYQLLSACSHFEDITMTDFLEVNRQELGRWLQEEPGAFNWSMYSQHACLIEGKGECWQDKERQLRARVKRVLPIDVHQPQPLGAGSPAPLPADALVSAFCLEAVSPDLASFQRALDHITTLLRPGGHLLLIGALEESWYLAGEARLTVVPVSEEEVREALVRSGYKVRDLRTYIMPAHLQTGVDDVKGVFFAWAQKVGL
Assay [7] relates to CRL-7250. The assay can be described thus: Cytotoxic Profiling of Annotated Libraries Using Quantitative High-Throughput Screening (AID 1296008). For max response: % is set by controls: 0 for no effect and ±100 for the full control effect. Note: nearly all actives have a fitted effect of over 60% in size. Note: potency is the fitted concentration of half-maximal effect. As to conditions: Five cell lines viability, CellTiter-Glo ATP luminescence, 48-72 h; max response: stronger effect = lower value. The method, boiled down:
(§1)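 Cells exposed to compounds for 48 or 72 hr at 37 degrees Celsius. Viability read as ATP-coupled luminescence with CellTiter-Glo after 10 min at room temperature.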
For orientation: Cellular ATP, detected with luciferase, serves as a proxy for viable cell number.

Assay [8] relates to CRL-7250. Kind of assay: qHTS assay to identify novel small-molecules to repurpose for Merkel cell carcinoma treatment (AID 1296009). Note: nearly all actives have a fitted effect of over 60% in size. The following applies: MCC and control cell lines, CellTiter-Glo viability, 72 h; series mostly up to 92 µM. The method, boiled down: (§2)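 Cells were incubated with compound for 72 hr at 37 degree celsius before CellTiter-Glo addition. Luminescence was normalized with no-cell wells as full cytotoxicity and DMSO as baseline.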

The next assay relates to NIH3T3. The description is as above. As to conditions: MCC and control cell lines, CellTiter-Glo viability, 72 h; at 44.8 µM (top of the series) unless noted. In outline:
as §2

The test system of a further assay is HeLa. The assay can be described thus: Primary qHTS to identify gynecologic anti-cancer compounds using libraries of approved drugs and bioactive compounds (AID 1345084). Note: nearly all actives have a fitted effect of over 55% in size. Note: potency is the fitted concentration of half-maximal effect. As to conditions: Gynecologic cancer cell panel viability, ATPlite luminescence, 48 h; series mostly up to 57.5 µM. The method, boiled down:
(§3)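 In this quantitative HTS, cell killing is estimated from loss of ATP-dependent luciferase light. Cells see five compound concentrations over a 48 h exposure.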

Another assay concerns SKOV3. Described as above. The following applies: Gynecologic cancer cell panel viability, ATPlite luminescence, 48 h; series mostly up to 57.5 µM. In outline:
as §3

Assay [9] in a line: P-glycoprotein substrates identified in KB-8-5-11 adenocarcinoma cell line, qHTS therapeutic library screen (AID 1346987). Note: nearly all actives have a fitted effect of over 65% in size. Note: potency is the fitted concentration of half-maximal effect. The method, boiled down:
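P-gp-mediated resistance screen: KB-8-5-11 cells treated 72 h with compounds in dose-response. CellTiter-Glo viability.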

For assay [10], the system named is Zika virus NS2B-NS3 protease (unlinked complex). The assay can be described thus: Primary screen GU Rhodamine qHTS for Zika virus inhibitors: Unlinked NS2B-NS3 protease assay (AID 1347159). The method, boiled down:
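Noncovalent NS2B hydrophilic domain/NS3 protease complex (25 nM final) in 10 mM Tris-HCl pH 8.0, 0.01% Tween 20, preincubated 15 min with compounds (up to 114 microM), then 1.5 microM Rhodamine110 substrate. Fluorescence change over 15 min fitted to 4-parameter Hill.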

For assay [11], the target named is Cytochrome P450 2D6 (Homo sapiens) (UniProt P10635). The assay can be described thus: Cytochrome P450 family 2 subfamily D member 6 (CYP2D6) small molecule antagonists: luciferase biochemical (cell-free) qHTS assay (AID 1645840; active = well fitted curve in the direction sought with a large enough effect in the repeat runs; an effect the other way counts as inactive or inconclusive; note: potency is the fitted concentration of half-maximal effect; nearly all actives have a fitted effect of over 55% in size). In outline:
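P450-Glo luminescent screen: recombinant CYP2D6 enzyme–proluciferin substrate mix preincubated with compound 10 min at room temperature, then NADPH regeneration added for 1 h at room temperature. Detection reagent added for 20 min; luciferin light read as relative luminescence units.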

The target in assay [12] is Cytochrome P450 2C9 (Homo sapiens) (UniProt P11712). Kind of assay: Cytochrome P450 family 2 subfamily C member 9 (CYP2C9) small molecule antagonists: luciferase biochemical (cell-free) qHTS assay (AID 1645842; active = well fitted curve in the direction sought with a large enough effect in the repeat runs; an effect the other way counts as inactive or inconclusive; note: nearly all actives have a fitted effect of over 55% in size; note: potency is the fitted concentration of half-maximal effect; for activity change, negative = inhibition: % is set by controls: 0 for no effect and ±100 for the full control effect). In outline:
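Luminescence, after 20 min with luciferin detection reagent, reflected CYP2C9 turnover during a 1 h NADPH-driven reaction at 37C. Enzyme-substrate mix contained 0.4% bovine serum albumin and was preincubated with compound 10 min at room temperature.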

A further assay concerns HACAT. Kind of assay: qHTS assay to identify novel small-molecules to repurpose for Merkel cell carcinoma treatment (AID 1296009). Note: nearly all actives have a fitted effect of over 60% in size. As to conditions: MCC and control cell lines, CellTiter-Glo viability, 72 h; at 44.8 µM (top of the series) unless noted. In outline: as §2
For the next assay, the system named is HEK293. Kind of assay: Cytotoxic Profiling of Annotated Libraries Using Quantitative High-Throughput Screening (AID 1296008). For max response: % is set by controls: 0 for no effect and ±100 for the full control effect. Note: nearly all actives have a fitted effect of over 60% in size. Note: potency is the fitted concentration of half-maximal effect. As to conditions: Five cell lines viability, CellTiter-Glo ATP luminescence, 48-72 h; max response: stronger effect = lower value. The method, boiled down: as §1
Another assay relates to KB-3-1. Described as above. The following applies: Five cell lines viability, CellTiter-Glo ATP luminescence, 48-72 h; max response: stronger effect = lower value. The method, boiled down:
as §1

Chain of Cytochrome P450 2D6 (Homo sapiens) (P10635 whole entry, looked up): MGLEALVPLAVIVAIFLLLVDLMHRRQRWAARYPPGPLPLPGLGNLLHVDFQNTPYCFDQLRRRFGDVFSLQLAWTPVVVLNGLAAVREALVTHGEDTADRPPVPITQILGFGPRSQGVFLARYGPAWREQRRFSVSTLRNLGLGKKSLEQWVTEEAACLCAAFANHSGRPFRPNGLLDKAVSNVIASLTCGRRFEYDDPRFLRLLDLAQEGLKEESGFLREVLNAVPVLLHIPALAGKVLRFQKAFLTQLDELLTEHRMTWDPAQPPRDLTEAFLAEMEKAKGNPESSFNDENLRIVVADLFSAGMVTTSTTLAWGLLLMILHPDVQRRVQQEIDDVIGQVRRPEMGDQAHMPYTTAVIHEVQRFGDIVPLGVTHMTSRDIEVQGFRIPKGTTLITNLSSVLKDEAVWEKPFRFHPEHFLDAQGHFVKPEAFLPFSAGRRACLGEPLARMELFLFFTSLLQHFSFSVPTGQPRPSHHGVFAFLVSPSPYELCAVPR
Chain of Cytochrome P450 2C9 (Homo sapiens) (P11712 whole entry, looked up): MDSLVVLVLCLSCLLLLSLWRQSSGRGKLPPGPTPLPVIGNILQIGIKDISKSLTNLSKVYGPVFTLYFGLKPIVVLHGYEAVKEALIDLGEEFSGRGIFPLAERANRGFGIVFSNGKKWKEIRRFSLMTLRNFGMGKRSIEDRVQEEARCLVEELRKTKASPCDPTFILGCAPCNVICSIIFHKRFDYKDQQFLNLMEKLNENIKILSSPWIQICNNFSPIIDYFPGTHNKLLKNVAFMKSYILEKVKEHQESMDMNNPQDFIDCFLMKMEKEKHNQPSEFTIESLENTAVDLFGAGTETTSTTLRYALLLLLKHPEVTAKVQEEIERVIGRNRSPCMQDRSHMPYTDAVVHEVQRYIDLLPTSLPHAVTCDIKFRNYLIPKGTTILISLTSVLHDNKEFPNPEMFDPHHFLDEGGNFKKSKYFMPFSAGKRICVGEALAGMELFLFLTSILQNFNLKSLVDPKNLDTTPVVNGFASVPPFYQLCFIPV

Take `C[C@H]1CCC[C@H](O)CCC/C=C/c2cc(O)cc(O)c2C(=O)O1`: the Potency in [1] was 14.5 µM (active); in assay [2], 14.5 µM (active); in assay [4] it was 3.41 µM (active). The activity in [3] was -96.3%; in assay [5] it was -89%; in assay [6], -98.1%. Besides, the outcome in the assay with CRL-7250 [7] and in the assay on NIH3T3 was “inactive” in each case. Also, the Potency result in the assay on CRL-7250 [8], in the assay with HeLa and in the assay on SKOV3 was “inactive” each time.
For `COC1(C[S@@](=O)c2ccccc2)CCN(CCc2c[nH]c3ccc(F)cc23)CC1`, the Potency result (in assay [9]; in [10]; in [12]; with SKOV3) was “inactive” each time. In addition, in assay [11], the Potency was 2.39 µM (active). The max response in the assay on CRL-7250 [7] is 3.05% (inactive).
In the case of `CCCCOC(=O)c1ccnc2cc(C(OCCN3CCCCC3)c3ccccc3Cl)sc12` (stereo not drawn), the Potency in assay [1] was 23 µM (active). The figures for the activity in assay [3], in assay [5] and in [6] were -6.9%, -22.8% and -16.1%, respectively. The activity change, negative = inhibition in [4] is 6.41%. The max response in the assay on CRL-7250 [7] was -4.2% (inactive). The outcome with HACAT is “inactive”. Moreover, the Potency result in the assay on HeLa and in the assay with SKOV3 was “inactive” each time.
In the case of `CN1CN(c2ccccc2)C2(CCN(CCCC(=O)c3ccc(F)cc3)CC2)C1=O`, the Potency entry (in [10]; in the assay on SKOV3) was “inactive” throughout. Besides, the values for the Potency (in assay [1]; with HEK293) were 23 µM (active) and 14.6 µM (active), respectively. The max response with KB-3-1 was -4.39% (inactive).
As to `C[C@@H](CN1CCC2(CC1)C(=O)NCN2c1cccc(F)c1)NC(=O)c1ccc(Br)cc1`, the figures for the Potency in assay [11], in assay [12] and in assay [1] were 4.77 µM (active), 9.52 µM (active) and 11.5 µM (active), respectively. The outcome with CRL-7250 [7] was “inactive”. Besides, the Potency result with CRL-7250 [8] and with HeLa was “inactive” in each case.
Turning to `O=C1CN=C(c2ccccc2Cl)c2cc(Br)ccc2N1`, the Potency in [11] was 13.5 µM (active); in assay [12], 13.5 µM (active); in assay [1] it was 23 µM (active); in [2] it was 12.9 µM (active). Moreover, the max response in the assay on CRL-7250 [7] is -11.2% (inactive). In addition, in the assay with NIH3T3, the outcome is “inactive”. Moreover, the Potency entry in the assay on HeLa is “inactive”.
On to `CC[C@H](C)[C@@H]([C@@H](CC(=O)N1CCC[C@H]1[C@H](OC)[C@@H](C)C(=O)N[C@@H](Cc1ccccc1)c1nccs1)OC)N(C)C(=O)[C@@H](NC(=O)C(C)(C)N)C(C)C` (H-[Aib]V[Dil][Dolaproine]-Doe), for which the Potency was 0.146 µM (active) in assay [9] and 0.001 µM (active) in the assay with KB-3-1. Also, the Potency result (in assay [1]; in [2]; in the assay on SKOV3) was “inactive” each time. In the assay with HEK293, the max response is -94.9% (inactive). The outcome with HACAT was “inactive”.
Regarding `O=C1Nc2ccc3ncsc3c2/C1=C/c1cnc[nH]1`, the Potency is 1.64 µM (active) in [9]; 1.69 µM (active) in assay [11]; 3.38 µM (active) in assay [12]; 0.649 µM (active) in [1]; 5.17 µM (active) with HEK293; 2.31 µM (active) in the assay on KB-3-1. Also, the Potency in the assay on HeLa was 22.4 µM (active). The Potency entry in assay [10] was “inactive”. Moreover, the activity was -10.3% in assay [3], -8.72% in [5] and -10% in assay [6]. In addition, the activity change, negative = inhibition in assay [4] was -5.42%.
